# Source: PubChem
# A selection: hits, their analogues and other compounds. The true share with any hit is near 3.5%.
# mHTT CaM bind = disrupts binding of mutant huntingtin to calmodulin; P42858; AlphaScreen His-mHTT/GST-CaM binding, luminescence; inhibition, % at 15 µM; hit rate 3.6% among 190,000
# Pf apPOL block = Pf-apPOL DNA polymerase inhibition; Recombinant Pf-apPOL, molecular beacon fluorescence, 1.5 h; AID 1794808; inhibition, % at 10 µM; hit rate 0.25% among 210,000
# Hits are given with their value; - = inactive; . = not tested or not shown. Cut-off read from the data, not from the text of the source: active = inhibition above about 50%; inactive = the rest.
SMILES,mHTT CaM bind,Pf apPOL block
Cc1ccc(C(c2ccc(C)o2)c2cc3c(cc2[N+](=O)[O-])OCO3)o1,72,-
CC(C)(C)C(=O)N1CCN(Cc2ccc3c(c2)OCO3)CC1,.,-
Cc1cccc(CNC(=O)c2nn(C)c3c2CN(C(=O)Cc2ccccc2)CC3)c1,63,-
CC(=O)N1N=C(c2ccc(Br)cc2)CC1c1ccc(N(C)C)cc1 (centres undefined),74,-
CCOC(=O)Cc1csc(NC(=O)CN2CCc3nc(NC(=O)C4CC4)sc3C2)n1,-,-
CC(C)CCNC(=O)C1CCCN(c2nnc3ccc(Cl)cn23)C1 (centres undefined),-,-
O=C(Cc1ccccc1)NC1CCCCCC1,-,-
Nc1nc2n(n1)C(c1ccccc1)CC(c1ccccc1Cl)N2 (centres undefined),-,-
O=C(NC(Nc1ccc(Br)cc1)C(Cl)(Cl)Cl)c1ccc(F)cc1 (centres undefined),87,-
CC(C)Oc1ccc(NC(=O)c2cccs2)cc1,-,-
Cc1ccc(C)c(N2CCN(C(=O)c3ccc(-c4cccnc4)nc3)CC2)c1,64,-
CC(=O)C1=C(C)NC(SCC(N)=O)=C(C#N)C1c1ccccc1F (centres undefined),-,-
COC(=O)[C@H](CC(C)C)N(CCc1cn(Cc2ccc(C)cc2)nn1)S(=O)(=O)c1ccc(F)cc1Br,71.8,-
C=CCN1C(=O)C2(C(C#N)=C(N)Oc3n[nH]c(C)c32)c2ccccc21 (centres undefined),-,-
O=C(c1ccccc1Cl)N1CCc2c(nc3cc(-c4ccccc4)[nH]n3c2=O)C1,-,-
Cc1sc2ncnc(N3CCCC3)c2c1C,-,-
CC(C)=CCC/C(C)=C/CC(C)(C)CNCCN1CCNCC1,85,-
COc1ccc([N+](=O)[O-])cc1NC(=O)c1cc(-c2ccccc2)nc2ccccc12,-,-
COc1ccc(C(=O)Nc2nnc(-c3ccccc3)o2)cc1OC,-,-
Cc1ccnc(NC(=O)C2CC(=O)N(c3ccc(C)c(C)c3)C2)c1 (centres undefined),-,-
C=CCSc1nnc2c(n1)OC(c1ccc(N(C)C)cc1)N(C(C)=O)c1ccccc1-2 (centres undefined),64,-
COc1cc([N+](=O)[O-])ccc1-c1ccc(C(=O)Nc2cccnc2)o1,61,-
CC1C[N+](C)(CC(O)COc2ccc(C(C)(C)CC(C)(C)C)cc2)CC(C)O1 (centres undefined),51.9,-
O=C(CCc1c[nH]c2ccccc12)N1CCc2c(nc3cc(-c4ccccc4)[nH]n3c2=O)C1,-,-
O=C(CSc1nnc(-c2ccco2)c(-c2ccco2)n1)Nc1nccs1,70,-
SMILES,mHTT CaM bind,Pf apPOL block
Cc1ccc(C)c(N2CCN(C(=O)C3CCN(c4cncnc4N(C)C)CC3)CC2)c1,59.8,-
O=C1C(Nc2ccccc2)=CC(=NS(=O)(=O)c2cccs2)c2ccccc21,92,-
COc1ccc2c(c1)CN(c1ccc(Br)cc1)CO2,-,-
Cc1ccsc1C=C1Oc2cc(O)ccc2C1=O,-,-
COC(=O)C(=C1OC(=O)C(c2ccccc2)=C1O)c1ccccc1,.,-
COc1ccc(CC(=O)Nc2c3c(nn2-c2ccc([N+](=O)[O-])cc2)CSC3)cc1,-,-
Cc1ccccc1NC(=O)c1ccc(C(=O)Nc2ccccc2C)cc1,-,61
CN(CC(=O)Nc1cccc(F)c1)S(=O)(=O)c1ccc2[nH]c3c(c2c1)CCCC3,-,-
Cc1ccc(C)c(NC(=O)CSc2cccc3cccnc23)c1,-,-
O=S(=O)(Oc1cc(Cl)cc(Cl)c1)c1ccc(-c2ccccn2)s1,.,-
COc1ccccc1CNS(=O)(=O)c1ccc(OC)c(OC)c1,-,-
COc1cc(OC)c2ccc(=O)oc2c1C(CC(=O)N1CCOCC1)c1ccc2c(c1)OCO2 (centres undefined),-,-
C[C@H]1[C@@H](NC(=O)c2ccc(Cl)c(C(F)(F)F)c2)CC[C@@]23CCCN2C(=O)CCC[C@@H]13,-,-
CCSc1nnc(NC(=O)Cc2csc(NC(=O)c3cnccn3)n2)s1,88,-
Cc1ccsc1C1C2=C(CC(C)(C)CC2=O)Nc2ncnn21 (centres undefined),87.3,-
CC(C)c1noc(C2CCCCN2CC(=O)Nc2ccccn2)n1 (centres undefined),-,-
Cc1ccc(N2CCN(S(=O)(=O)c3ccc(Cl)c(Cl)c3)CC2)nn1,-,-
CCOc1ccc(NC(=O)CCN2CCN(C3c4ccccc4-c4ccccc43)CC2)cc1,-,-
COc1cccc(C2CC(=O)C3=C(C2)Nc2ccccc2NC3c2ccc(C)s2)c1 (centres undefined),-,-
Cn1cc(C(=O)c2ccc(Cl)cc2)cc1C=C(C#N)C(=O)c1ccc(Cl)cc1,.,-
Cc1c(C=O)c(C=O)c(C)n1-c1ccc(N(C)C)cc1,-,-
CCc1nccn1Cc1nc(-c2ccc(F)cc2)no1,-,-
Cc1ccc2c(c1)NC(=O)c1cc(NS(=O)(=O)c3ccccc3F)ccc1O2,-,-
CCCC(=O)Nc1ccccc1NC(=O)Cc1ccccc1[N+](=O)[O-],-,-
COc1cc(/C=C(\C#N)c2nc3ccccc3s2)cc(Br)c1O,-,-
SMILES,mHTT CaM bind,Pf apPOL block
CC1CCCN(C(=O)c2csc(-c3ccc(N4CCCC4)nc3)n2)C1 (centres undefined),-,-
CCOc1ccccc1N1CCN(c2nccn3cncc23)CC1,54,-
COc1ccc(C(=O)N2CCC(c3nc4ccncc4n3C)C2)cc1 (centres undefined),-,-
CC(NC=O)c1ccc2c(c1)OCCO2 (centres undefined),-,-
COc1ccccc1NC(=O)c1c(NC(=O)c2ccco2)sc2c1CCCC2,-,-
COc1cccc(C2C=C(c3ccc(F)cc3)Nc3ncnn32)c1OC (centres undefined),56,-
Cn1ccc2c(N3CCOCC3)cc3c(c21)C1CCC3C1 (centres undefined),-,-
COc1cc(C2C(C#N)=C(N)Oc3c2oc(CO)cc3=O)cc(OC)c1OC (centres undefined),-,-
Cc1ccc(C(C(=O)Nc2ccc3c(c2)OCO3)N(C)C(=O)Cc2c[nH]c3ccccc23)cc1 (centres undefined),93.0,-
CCC(=O)NC(c1ccco1)c1cc(Cl)c2cccnc2c1O (centres undefined),100,-
COc1ccc(OC)c(Nc2ncc3c(n2)CCN(Cc2ccc4c(c2)OCCO4)C3)c1,-,-
CC(C)N1Cc2cc(C(=O)NCCN3CCCCCC3)sc2C1,-,-
COc1cc(C(=O)Oc2ccc3c(c2)OC(=Cc2ccccc2)C3=O)cc(OC)c1OC,-,-
COc1ccc(CCNC(=O)CCC(=O)N2CC3CCCN3c3ccccc32)cc1OC (centres undefined),-,-
COc1ccc(-c2ccccc2)cc1NCc1ccc2c(c1)OCO2,57,-
O=C(c1ccoc1)N1CCN(c2nc(CN3CCOCC3)cs2)CC1,-,-
COc1cccc(C(=O)Nc2ccc(-c3ccc4nnc(-c5cccs5)n4n3)cc2)c1,-,-
Cc1cc(C)c2c(c1)[nH]c1nnc(SCC(=O)NCc3ccccc3)nc12,-,-
Cc1ccc(CNC(=O)c2cc(NC(=O)C(C)C)cc3nc(C)ccc23)cc1,-,-
O=C(NC1CCCCCC1)NC1CCCCC1,-,-
